# tim23-1 inh = inhibits growth of tim23-1 mutant yeast; inhibition, % at 20 µM; S. cerevisiae tim23-1 growth, BacTiter-Glo luminescence, 24 h; AID 463212; 330,000 tested, 1.3% active;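 active = growth inhibition of the mutant yeast at or above 50%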;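 note: temperature-sensitive mutant grown at 25 °C; plate controls were DMSO-treated mutant yeast for no effect and medium wells lacking yeast for full effect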
# TIM10 inh = growth inhibitors of TIM10 yeast strain; S. cerevisiae TIM10 strain growth, BacTiter-Glo luminescence, 24 h; inhibition, % at 10 µM; 330,000 tested, 1.4% active; AID 463195;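 active = inhibition of 40% or more at the single tested concentration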;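 note: wild-type TIM10 isogenic control strain grown at permissive 25 °C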
# SKKanGAS inh = SKKanGAS growth inhibition; S. pyogenes SKKanGAS, kanamycin growth, BacTiter-Glo, 6 h; inhibition, % at 7.5 µM; 300,000 tested, 1.3% active;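 active = mean replicate score, as percent of positive control median, at least 50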;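 note: strain carries kanamycin resistance gene driven by streptokinase promoter and grows in 40 µg/ml kanamycin; loss of luminescence reflects streptokinase promoter inhibition or plain growth inhibition; 0% = median of DMSO wells and 100% = positive control at its reference dose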
# PfHsp90 yeast 2 = reduces growth (ATP signal) of yeast expressing P. falciparum Hsp90; AID 504621; 310,000 tested, 0.32% active; inhibition, % at 9.4 µM; S. cerevisiae expressing PfHsp90, BacTiter-Glo ATP, 48 h; yeast lacking PDR1 and PDR3 efflux regulators;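 active = every replicate shows inhibition above about 80%, whatever the replicate mean, limit read from the data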;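 note: 0% = DMSO neutral controls and 100% = 20 µM radicicol positive controls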
# tim10-1 inh = growth inhibitors of tim10-1 mutant yeast. inhibition, % at 20 µM. S. cerevisiae tim10-1 ts strain growth, BacTiter-Glo, 24 h. 330,000 tested, 2.2% active. AID 463190;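 active = inhibition of at least 40%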;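 note: mutant grown at 25 °C; 0% = DMSO wells with yeast and 100% = wells holding no yeast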
# * hit, by the source's call; ? = inconclusive; · = no result shown; + = active, no number. Rows were chosen to be rich in hits. Some 4.4% of all compounds tested hit in one or more screens of this group.
SMILES,tim23-1 inh,TIM10 inh,SKKanGAS inh,PfHsp90 yeast 2,tim10-1 inh
COc1ccc(-c2n[nH]c(C(F)(F)F)c2-c2cc3ccccc3o2)c(O)c1,-127,17,99*,73,16
O=C(Cc1cccs1)NNC(=S)NC(=O)c1ccccc1,-43,-14,56*,-1,19
Cc1ccc(C(C)C)c(OCc2ccc(C(=O)N/N=C/c3cccc(O)c3O)cc2)c1,·,·,86*,122*,·
COc1ccc(/C=N/Nc2ncnc(Cl)c2N)cc1OC,8,-5,-7,20,5
C/C(=N\NC(=O)C(c1ccccc1)c1ccccc1)c1ccccn1,4,13,70*,2,22
COc1ccc2cc(C(=O)/C=C/c3cc(OC)c(O)c(OC)c3)ccc2c1,30,9,69*,9,35
COc1ccc(C2CC(c3ccccc3)=NN2C(=O)c2cccs2)cc1 (centres undefined),30,29,59*,12,23
CC(C)=CCC12Oc3cc(O)ccc3C1(O)Oc1cc(O)c([C@H]3C=C(C)CC(c4ccc(O)cc4O)[C@H]3C(=O)c3ccc(O)cc3O)c(O)c1C2=O (some centres undefined),23,1,111*,·,25
COc1cc(C#Cc2c(-c3cncn3C)n(C)c3ccc(-c4ccc(OC)nc4)cc23)cc(OC)c1,25,5,·,+,24
Cn1c(Sc2ccccc2Cl)c(C=O)c2ccccc21,35,21,57*,-8,25
CCOC(=O)c1ccc(S(=O)(=O)N2CCN(C(=O)c3ccccn3)CC2)cc1,1,1,·,2,-9
CCOc1ccc(/C=C2/Sc3ccc(C(=O)N4CCOCC4)cc3N(C)C2=O)cc1OC,9,-2,68*,-6,17
S=C1Cc2ccccc2N1,·,·,?,107*,·
COc1ccccc1-c1cc(-c2ccccc2)nc(SCC(=O)O)c1C#N,7,11,84*,2,13
C=CCNC(=S)NNC(=O)c1cc(-c2cccnc2)nc2ccccc12,14,13,7,9,11
CCOC(=O)c1ccc(NC(=O)c2nc[nH]c2C(=O)NCCCCCNC(=O)OC(C)(C)C)cc1,22,15,64*,-34,25
COc1cccc(CCNC(=O)CCc2nnc(-c3cc(C)oc3C)o2)c1,0,-2,-2,58,8
CC(CCc1ccccc1)NC(=O)c1ccc(Br)cc1 (centres undefined),3,-39,-8,112*,-12
CCOC(=O)[C@H]1[C@H]2COc3ccc(Cl)cc3[C@@H]2N2C(=O)CN(C)C(=O)[C@@]12C,1,0,·,13,-3
Cc1ccc(-n2nc3c(c2NC(=O)c2ccc4c(c2)OCO4)CS(=O)C3)c(C)c1 (centres undefined),-2,-6,-5,·,-9
C[C@@H](C[C@@H](O)[C@H](O)C(C)(C)O)[C@@H]1CC[C@]2(C)C3=CC[C@H]4C(C)(C)C(=O)CC[C@]4(C)[C@H]3CC[C@@]12C,28,18,96*,3,12
CCc1cc(-c2n[nH]c(C)c2Oc2ccc(C(C)C)cc2)c(O)cc1O,-88,18,109*,·,6
Cn1c2ccccc2c2cc(/C=N/NC(=O)c3cc(O)cc(O)c3)ccc21,6,-2,18,19,5
CCOc1ccc(NC(=O)CN(C)C(=O)Cn2cnc3c2c(=O)n(C)c(=O)n3C)cc1OCC,9,7,-10,-29,-7
O=C(Nc1ccccc1F)NC1CCCCCCC1,29,12,50*,7,23
SMILES,tim23-1 inh,TIM10 inh,SKKanGAS inh,PfHsp90 yeast 2,tim10-1 inh
CCN1C[C@@H]2[C@@H]3C(=O)N(Cc4ccccc4)C(=O)[C@@H]3[C@](C)(C1=O)N2C(=O)c1ccc(Cl)c(Cl)c1,·,·,·,-10,·
Cc1ccc(Nc2nc3ccccc3[nH]2)nc1,-78,4,66*,·,14
COc1ccc(OCCCc2c(C)n[nH]c2C)cc1,6,10,37,26,5
CCCOC(=O)c1ccc(Oc2cn[nH]c2-c2ccc(OCC(=O)NN)cc2O)cc1,-40,-15,83*,14,-82
COc1ccc(/C=N/NC(=O)Cc2csc(Nc3cccc(C(F)(F)F)c3)n2)cc1C,14,9,77*,-14,18
Cc1nn(-c2ccccc2)c(Cl)c1/C=C1\SC(=S)NC1=O,26,7,34,-8,20
O=C1C=CC(=O)N1c1ccc2c(c1)Cc1cc(F)ccc1-2,·,·,·,116*,·
COCCn1c(Cc2ccccc2)nnc1SCC(=O)Nc1oc(C)c2c(C)n[nH]c(=O)c12,2,-4,2,1,-2
COc1cccc(-c2nnc(NC(C)=O)o2)c1,9,-6,4,-1,12
CCNc1nnc(SCC(=O)N2c3ccccc3NC(=O)CC2C)s1 (centres undefined),13,4,·,1,-6
O=C1N/C(=N\N=C\c2cccnc2)SC1Cc1ccc(SC(F)F)cc1 (centres undefined),14,26,93*,18,23
COc1ccc(OC)c(NC(=O)CCN2CCN(c3ccccc3OC)CC2)c1,0,4,-7,-2,-10
CC1CC(C)(C)CC2(C1)NC(=O)N(CC(=O)N1CCN(S(=O)(=O)c3cccs3)CC1)C2=O (centres undefined),-3,5,·,11,-5
COC(=O)[C@]1(Cc2ccccc2)N[C@H](CN(C)S(=O)(=O)c2ccc(C(C)(C)C)cc2)[C@@H]2C(=O)N(Cc3ccccc3)C(=O)[C@@H]21,7,10,·,-22,8
COc1ccc(C(CNC(=O)Cc2cccs2)N(C)C)cc1 (centres undefined),5,7,-3,-4,6
N/C(=N\OC(=O)Oc1ccccc1)c1ccc([N+](=O)[O-])cc1,14,-16,-1,17,14
CCCCCCCCCCCCCC(=O)NO,·,·,·,107*,·
O=C1CC(c2ccccc2)=C(c2ccccc2)C1c1ccccc1 (centres undefined),·,·,·,5,·
CCOc1ccccc1NC(=O)NCc1ccccn1,-8,7,-2,5,-2
Cc1cc(Br)ccc1NC(=O)CN(C)C(=O)C1CCN(C(=O)c2ccc(Cl)cc2)CC1,·,·,·,-26,·
N#Cc1c(-c2ccccc2)nc(SCC(=O)N2c3ccccc3Sc3ccccc32)[nH]c1=O,18,15,73*,-13,2
Cc1ccc(C(=O)N2CCN(c3ccccc3Cl)CC2)cc1[N+](=O)[O-],46,10,15,105*,13
OCc1ccc2c(c1)c(-c1ccc3c(c1)OCCO3)c(-c1ccccc1)n2-c1ccccc1,29,10,·,12,20

# Bioassay records from PubChem BioAssay.
